Read-out in assay [1]: Fatty acid synthase (Homo sapiens) (UniProt P49327)
In words: LTEA_HepaRG_FASN: Life Technologies and Expression Analysis (LTEA) Assay for Fatty Acid Synthase (FASN) using HepaRG (AID 2283448). The following applies: mRNA level, 48 h; actives raise or lower the signal. The method, boiled down:
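Differentiated human HepaRG cells were exposed for 48 h in serum-free induction medium to eight half-log concentrations up to 100 uM in 0.5% DMSO, in duplicate. FASN mRNA was quantified by TaqMan qRT-PCR, normalized to ACTB/GAPDH/POLR2A, and fitted bidirectionally against DMSO.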

Read-out in assay [2]: Cyclin D2 (CCND2), CCND2 (gene 894)
In words: LTEA_HepaRG_CCND2: Life Technologies and Expression Analysis (LTEA) Assay for Cyclin D2 (CCND2) using HepaRG (AID 2283449).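 Also: CCND2 transcript measured by TaqMan qRT-PCR and normalised to three housekeeping genes.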 The following applies: mRNA level, 48 h; actives raise or lower the signal. The method, boiled down:
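Chemicals in 0.5% DMSO, eight half-log concentrations from 100 uM top, were applied in duplicate for 48 h to human HepaRG cells in serum-free induction medium. CCND2 mRNA by TaqMan qRT-PCR, normalised to ACTB/GAPDH/POLR2A; bidirectional fit versus DMSO.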

Read-out in assay [3]: Cyclin Dependent Kinase Inhibitor 1A (CDKN1A), CDKN1A (gene 1026)
In words: LTEA_HepaRG_CDKN1A: Life Technologies and Expression Analysis (LTEA) Assay for Cyclin Dependent Kinase Inhibitor 1A (CDKN1A) using HepaRG (AID 2283450). The following applies: mRNA level, 48 h; actives raise or lower the signal. In outline: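 Gain or loss of CDKN1A transcript is scored by bidirectional fitting against 0.5% DMSO vehicle. Human HepaRG cultures receive chemicals for 48 h across an 8-point series peaking at 100 uM; expression comes from qRT-PCR.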

Read-out in assay [4]: Cyclin D1 (CCND1), CCND1 (gene 595)
In words: LTEA_HepaRG_CCND1: Life Technologies and Expression Analysis (LTEA) Assay for Cyclin D1 (CCND1) using HepaRG (AID 2283451). As to conditions: mRNA level, 48 h; actives raise or lower the signal. In outline: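 Expression change is measured by qRT-PCR in HepaRG cells after 48 h treatment across eight concentrations topping at 100 uM, with duplicate wells and DMSO (0.5%) serving as baseline for bidirectional fitting.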

Read-out in assay [5]: catalase (CAT), CAT (gene 847)
In words: LTEA_HepaRG_CAT: Life Technologies and Expression Analysis (LTEA) Assay for catalase (CAT) using HepaRG (AID 2283452). As to conditions: mRNA level, 48 h; actives raise or lower the signal. In outline:
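HepaRG cells in serum-free induction medium, 0.5% DMSO vehicle, exposed 48 h in duplicate over 8 half-log concentrations from 100 uM. CAT mRNA measured by qRT-PCR, normalized to ACTB, GAPDH, POLR2A; bidirectional fit versus DMSO.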

Read-out in assay [6]: flavin-containing dimethylaniline monooxygenases 3 (FMO3), FMO3 (gene 2328)
Description: LTEA_HepaRG_FMO3: Life Technologies and Expression Analysis (LTEA) Assay for flavin-containing dimethylaniline monooxygenases 3 (FMO3) using HepaRG (AID 2283453). The following applies: mRNA level, 48 h; actives raise or lower the signal. The method, boiled down:
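HepaRG, 48 h exposure, 8-pt half-log series from 100 uM, 0.5% DMSO vehicle, duplicates; FMO3 transcript by Fluidigm TaqMan qRT-PCR, housekeeping-normalized; gain/loss fit vs DMSO.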

Read-out in assay [7]: Cytochrome P450 (CYP1A1), CYP1A1 (gene 1543)
Description: LTEA_HepaRG_CYP1A1: Life Technologies and Expression Analysis (LTEA) Assay for Cytochrome P450 (CYP1A1) using HepaRG (AID 2283454). As to conditions: mRNA level, 48 h; actives raise or lower the signal. In outline:
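Using HepaRG cultures with 0.5% DMSO as vehicle, eight-concentration exposures (max 100 uM) lasted 48 h. Transcript levels were measured by TaqMan qRT-PCR and normalized to ACTB, GAPDH and POLR2A.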

Read-out in assay [8]: CFLAR gene, CFLAR (gene 8837)
Description: LTEA_HepaRG_CFLAR: Life Technologies and Expression Analysis (LTEA) Assay for CFLAR gene using HepaRG (AID 2283455). The following applies: mRNA level, 48 h; actives raise or lower the signal. The method, boiled down:
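Differentiated HepaRG cells in serum-free induction medium were exposed 48 h in duplicate to eight half-log concentrations up to 100 uM in 0.5% DMSO; mRNA measured by TaqMan qRT-PCR, normalized to ACTB, GAPDH, POLR2A; bidirectional fitting versus DMSO.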

Assay [9] in a line: CEETOX_H295R_TESTO: CeeTox H295R High-throughput Steroidogenesis Assay for Testosterone (TESTO) (AID 2283457).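 As to AC50: cells exposed to chemicals for 48 h before medium collection.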 As to conditions: actives raise or lower the signal. The method, boiled down: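 Steroidogenesis in H295R cells following OECD 456 with minor changes; 48 h exposure. Medium testosterone by HPLC-MS/MS, DMSO as baseline, with MTT viability run in parallel.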
Read-out in assay [10]: growth arrest and DNA damage 45 (GADD45A), GADD45A (gene 1647)
Description: LTEA_HepaRG_GADD45A: Life Technologies and Expression Analysis (LTEA) Assay for growth arrest and DNA damage 45 (GADD45A) using HepaRG (AID 2283458). The following applies: mRNA level, 48 h; actives raise or lower the signal. The method, boiled down: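 Differentiated HepaRG cells were exposed in duplicate for 48 h in serum-free induction medium to 8-point half-log concentrations up to 100 uM in 0.5% DMSO. GADD45A mRNA was measured by TaqMan qRT-PCR, normalized to ACTB, GAPDH and POLR2A, with bidirectional fitting versus DMSO.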

Read-out in assay [11]: Forkhead box O3 (FOXO3), FOXO3 (gene 2309)
Description: LTEA_HepaRG_FOXO3: Life Technologies and Expression Analysis (LTEA) Assay for Forkhead box O3 (FOXO3) using HepaRG (AID 2283459). The following applies: mRNA level, 48 h; actives raise or lower the signal. The method, boiled down:
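Differentiated human HepaRG cells, 48 h post-plating, exposed in duplicate for 48 h in serum-free induction medium; 8-point half-log series from 100 uM in 0.5% DMSO. FOXO3 mRNA by TaqMan qRT-PCR, normalized to ACTB/GAPDH/POLR2A; bidirectional fit versus DMSO.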

Read-out in assay [12]: ABC Transporter (ABCB1), ABCB1 (gene 5243)
In words: LTEA_HepaRG_ABCB1: Life Technologies and Expression Analysis (LTEA) Assay for ABC Transporter (ABCB1) using HepaRG (AID 2283460). As to conditions: mRNA level, 48 h; actives raise or lower the signal. In outline:
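HepaRG cells exposed in duplicate for 48 h in serum-free induction medium to eight half-log concentrations up to 100 uM in 0.5% DMSO. ABCB1 mRNA quantified by qRT-PCR, normalised to ACTB, GAPDH and POLR2A; fitted bidirectionally versus DMSO.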

Read-out in assay [13]: growth arrest and DNA damage 45 (GADD45B), GADD45B (gene 4616)
In words: LTEA_HepaRG_GADD45B: Life Technologies and Expression Analysis (LTEA) Assay for growth arrest and DNA damage 45 (GADD45B) using HepaRG (AID 2283461). The following applies: mRNA level, 48 h; actives raise or lower the signal. The method, boiled down: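 Human HepaRG monolayers receive chemicals for 48 h at eight half-log concentrations, highest 100 uM, in 0.5% DMSO. Expression is measured by TaqMan qRT-PCR and normalized to ACTB, GAPDH and POLR2A.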

Read-out in assay [14]: ABC Transporter (ABCC3), ABCC3 (gene 8714)
In words: LTEA_HepaRG_ABCC3: Life Technologies and Expression Analysis (LTEA) Assay for ABC Transporter (ABCC3) using HepaRG (AID 2283462). As to conditions: mRNA level, 48 h; actives raise or lower the signal. The method, boiled down:
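Transcriptional change of ABCC3 in HepaRG after 48 h treatment, determined by qRT-PCR normalized to endogenous controls. Concentrations spanned eight half-log steps to 100 uM in 0.5% DMSO.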

Read-out in assay [15]: ABC Transporter (ABCB11), ABCB11 (gene 8647)
In words: LTEA_HepaRG_ABCB11: Life Technologies and Expression Analysis (LTEA) Assay for ABC Transporter (ABCB11) using HepaRG (AID 2283463). The following applies: mRNA level, 48 h; actives raise or lower the signal. In outline:
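Differentiated human HepaRG cells in serum-free induction medium, dosed in duplicate for 48 h. Eight-point half-log series from 100 uM in 0.5% DMSO; ABCB11 mRNA by qRT-PCR, normalized to ACTB, GAPDH, POLR2A, fitted bidirectionally versus DMSO.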

Read-out in assay [16]: Broad substrate specificity ATP-binding cassette transporter ABCG2 (Homo sapiens) (UniProt Q9UNQ0)
Description: LTEA_HepaRG_ABCG2: Life Technologies and Expression Analysis (LTEA) Assay for ABC Transporter (ABCG2) using HepaRG (AID 2283465). The following applies: mRNA level, 48 h; actives raise or lower the signal. In outline:
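Differentiated HepaRG cells were exposed for 48 h in serum-free induction medium to 8 half-log concentrations, top 100 uM, in 0.5% DMSO. ABCG2 mRNA was measured by qRT-PCR, normalized to ACTB, GAPDH and POLR2A, with bidirectional fitting versus DMSO.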

Read-out in assay [17]: ATP-citrate lyase (ACLY), ACLY (gene 47)
In words: LTEA_HepaRG_ACLY: Life Technologies and Expression Analysis (LTEA) Assay for ATP-citrate lyase (ACLY) using HepaRG (AID 2283466). The following applies: mRNA level, 48 h; actives raise or lower the signal. The method, boiled down:
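Differentiated HepaRG cells exposed 48 h in serum-free induction medium to eight half-log concentrations up to 100 uM in 0.5% DMSO, duplicates. Transcript measured by Fluidigm TaqMan qRT-PCR, normalized to ACTB, GAPDH, POLR2A; bidirectional fit versus DMSO.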

Read-out in assay [18]: Peroxisomal acyl-coenzyme A oxidase 1 (ACOX1) gene, ACOX1 (gene 51)
Description: LTEA_HepaRG_ACOX1: Life Technologies and Expression Analysis (LTEA) Assay for Peroxisomal acyl-coenzyme A oxidase 1 (ACOX1) gene using HepaRG (AID 2283467). As to conditions: mRNA level, 48 h; actives raise or lower the signal. The method, boiled down:
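HepaRG cells, plated 48 h then switched to serum-free induction medium, were exposed in duplicate for 48 h to 8-point half-log concentrations up to 100 uM in 0.5% DMSO. ACOX1 mRNA was measured by qRT-PCR, normalized to ACTB/GAPDH/POLR2A, and fitted bidirectionally versus DMSO.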

Read-out in assay [19]: ABC Transporter (ABCC2), ABCC2 (gene 1244)
Description: LTEA_HepaRG_ABCC2: Life Technologies and Expression Analysis (LTEA) Assay for ABC Transporter (ABCC2) using HepaRG (AID 2283464). The following applies: mRNA level, 48 h; actives raise or lower the signal. In outline:
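After plating and 48 h culture, HepaRG medium is replaced with serum-free induction medium and chemicals are added (8 concentrations, max 100 uM, 0.5% DMSO) for 48 h. Total RNA then undergoes qRT-PCR for ABCC2 with housekeeping normalization.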

Read-out in assay [20]: Forkhead box O1 (FOXO1), FOXO1 (gene 2308)
Description: LTEA_HepaRG_FOXO1: Life Technologies and Expression Analysis (LTEA) Assay for Forkhead box O1 (FOXO1) using HepaRG (AID 2283456). As to conditions: mRNA level, 48 h; actives raise or lower the signal. The method, boiled down: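 Differentiated HepaRG cells, in serum-free induction medium with 0.5% DMSO, exposed 48 h in duplicate to 8-point half-log series from 100 uM. FOXO1 mRNA measured by TaqMan qRT-PCR, normalized to ACTB, GAPDH, POLR2A; bidirectional fit versus DMSO.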

Calls of active or inactive are those of the source. The calls were made as follows: active = hit-call score of the fitted dose curve at least 0.9, where 1 is the maximum; inactive = score below 0.9.

Sequence of Fatty acid synthase (Homo sapiens) (P49327 whole entry, looked up): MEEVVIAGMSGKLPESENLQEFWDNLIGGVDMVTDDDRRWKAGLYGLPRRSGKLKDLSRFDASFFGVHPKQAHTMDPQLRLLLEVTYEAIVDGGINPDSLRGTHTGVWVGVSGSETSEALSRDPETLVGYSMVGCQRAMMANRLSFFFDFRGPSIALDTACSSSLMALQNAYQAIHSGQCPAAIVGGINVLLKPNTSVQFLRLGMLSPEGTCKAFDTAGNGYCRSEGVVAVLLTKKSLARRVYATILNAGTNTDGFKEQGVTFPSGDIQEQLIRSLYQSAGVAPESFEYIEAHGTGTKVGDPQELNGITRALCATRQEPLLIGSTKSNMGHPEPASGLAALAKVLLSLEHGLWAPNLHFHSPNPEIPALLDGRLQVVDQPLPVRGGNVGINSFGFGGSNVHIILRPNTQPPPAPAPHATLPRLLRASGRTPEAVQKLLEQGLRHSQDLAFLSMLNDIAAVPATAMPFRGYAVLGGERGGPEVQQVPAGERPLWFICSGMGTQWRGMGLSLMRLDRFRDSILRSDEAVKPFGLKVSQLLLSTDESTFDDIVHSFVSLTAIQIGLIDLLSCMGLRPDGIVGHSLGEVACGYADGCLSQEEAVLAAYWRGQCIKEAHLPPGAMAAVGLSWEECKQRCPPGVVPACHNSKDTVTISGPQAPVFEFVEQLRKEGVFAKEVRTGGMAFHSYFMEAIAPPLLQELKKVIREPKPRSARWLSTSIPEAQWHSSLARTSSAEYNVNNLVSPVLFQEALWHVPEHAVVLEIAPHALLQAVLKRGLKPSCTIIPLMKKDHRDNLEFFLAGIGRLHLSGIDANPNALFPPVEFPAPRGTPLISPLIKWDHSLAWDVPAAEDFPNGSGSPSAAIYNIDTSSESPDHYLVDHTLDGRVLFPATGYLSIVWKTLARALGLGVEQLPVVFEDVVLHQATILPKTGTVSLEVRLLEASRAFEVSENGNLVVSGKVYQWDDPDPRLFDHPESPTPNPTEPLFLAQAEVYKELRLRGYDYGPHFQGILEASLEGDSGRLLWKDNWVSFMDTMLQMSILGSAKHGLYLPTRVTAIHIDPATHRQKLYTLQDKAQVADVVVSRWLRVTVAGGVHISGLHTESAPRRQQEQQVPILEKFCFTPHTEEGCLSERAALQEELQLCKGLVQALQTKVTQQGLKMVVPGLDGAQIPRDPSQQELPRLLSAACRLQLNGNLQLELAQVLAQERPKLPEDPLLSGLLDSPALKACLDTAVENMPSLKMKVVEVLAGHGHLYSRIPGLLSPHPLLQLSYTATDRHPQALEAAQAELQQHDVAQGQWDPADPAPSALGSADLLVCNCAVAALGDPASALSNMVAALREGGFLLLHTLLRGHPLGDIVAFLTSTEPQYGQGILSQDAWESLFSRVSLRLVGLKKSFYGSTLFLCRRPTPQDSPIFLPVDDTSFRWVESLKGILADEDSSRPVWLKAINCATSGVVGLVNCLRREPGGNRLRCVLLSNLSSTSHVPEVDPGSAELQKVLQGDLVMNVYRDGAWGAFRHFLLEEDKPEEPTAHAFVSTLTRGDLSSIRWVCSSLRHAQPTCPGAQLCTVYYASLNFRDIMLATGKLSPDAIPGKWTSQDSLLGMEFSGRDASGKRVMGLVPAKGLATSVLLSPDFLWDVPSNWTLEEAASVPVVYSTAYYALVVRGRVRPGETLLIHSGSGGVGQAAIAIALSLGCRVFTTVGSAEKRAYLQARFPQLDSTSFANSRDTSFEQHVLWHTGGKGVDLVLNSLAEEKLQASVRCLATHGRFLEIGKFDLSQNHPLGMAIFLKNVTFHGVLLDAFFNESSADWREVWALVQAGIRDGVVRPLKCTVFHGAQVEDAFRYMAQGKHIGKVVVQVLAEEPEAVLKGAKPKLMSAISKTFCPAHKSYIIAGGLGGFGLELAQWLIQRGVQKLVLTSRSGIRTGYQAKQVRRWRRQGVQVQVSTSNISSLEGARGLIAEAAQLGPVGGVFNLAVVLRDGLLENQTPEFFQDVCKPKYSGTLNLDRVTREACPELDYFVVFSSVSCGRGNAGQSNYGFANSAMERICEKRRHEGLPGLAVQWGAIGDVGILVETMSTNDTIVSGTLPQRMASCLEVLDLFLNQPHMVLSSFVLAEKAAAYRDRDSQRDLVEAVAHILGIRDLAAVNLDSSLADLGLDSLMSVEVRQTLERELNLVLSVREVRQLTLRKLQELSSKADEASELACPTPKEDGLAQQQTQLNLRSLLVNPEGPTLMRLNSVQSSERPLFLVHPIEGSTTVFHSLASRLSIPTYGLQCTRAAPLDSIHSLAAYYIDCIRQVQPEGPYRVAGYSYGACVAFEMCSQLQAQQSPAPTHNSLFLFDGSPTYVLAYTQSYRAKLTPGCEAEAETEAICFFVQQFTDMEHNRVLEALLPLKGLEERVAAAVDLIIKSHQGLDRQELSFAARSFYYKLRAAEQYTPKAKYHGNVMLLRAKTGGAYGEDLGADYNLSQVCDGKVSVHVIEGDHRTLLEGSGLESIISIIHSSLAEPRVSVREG
Sequence of Broad substrate specificity ATP-binding cassette transporter ABCG2 (Homo sapiens) (Q9UNQ0 whole entry, looked up): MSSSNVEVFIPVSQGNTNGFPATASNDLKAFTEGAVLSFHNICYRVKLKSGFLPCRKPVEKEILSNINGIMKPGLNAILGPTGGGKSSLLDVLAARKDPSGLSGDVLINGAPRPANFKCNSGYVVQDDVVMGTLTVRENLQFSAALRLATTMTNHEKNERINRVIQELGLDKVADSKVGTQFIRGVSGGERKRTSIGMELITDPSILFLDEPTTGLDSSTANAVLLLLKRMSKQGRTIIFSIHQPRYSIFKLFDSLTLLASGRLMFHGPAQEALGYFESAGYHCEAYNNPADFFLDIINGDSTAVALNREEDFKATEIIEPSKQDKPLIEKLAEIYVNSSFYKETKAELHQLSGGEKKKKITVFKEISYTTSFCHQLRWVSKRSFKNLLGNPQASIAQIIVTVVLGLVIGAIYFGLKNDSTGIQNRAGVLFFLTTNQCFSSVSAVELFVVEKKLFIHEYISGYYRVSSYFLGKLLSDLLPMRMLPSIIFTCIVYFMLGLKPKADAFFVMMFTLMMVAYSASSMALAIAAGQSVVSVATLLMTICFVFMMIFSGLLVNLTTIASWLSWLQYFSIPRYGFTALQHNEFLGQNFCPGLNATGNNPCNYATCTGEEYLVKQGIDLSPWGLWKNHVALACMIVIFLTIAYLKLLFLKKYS

As a reminder, the AC50 is the concentration at which the activity in the assay is half-maximal. As to `CC1=C2C[C@H]3[C@@H](CC=C4C[C@@H](O)CC[C@@]43C)[C@@H]2CC[C@]12O[C@@H]1C[C@H](C)CN[C@H]1[C@H]2C`, the call in assay [1], in assay [2], in assay [3], in assay [4], in assay [5] and in [6] was inactive. The compound was classed as inactive in assay [8], in assay [9], in assay [10], in assay [11], in assay [12] and in assay [13]. In addition, the call in assay [14], in [15], in assay [17] and in [18] was inactive. Further, the AC50 in [7] is 34.3 µM (active); in assay [16], 12.1 µM (active).

As to `c1cc2ccc3cccc4ccc(c1)c2c34`, the compound was called inactive in assay [1], in [3], in [4], in [5], in assay [6] and in [8]. Moreover, the call in assay [10], in assay [11], in [12], in [13], in assay [14] and in [15] was inactive. In addition, the outcome in assay [19], in assay [17] and in [18] was inactive. Besides, the AC50 in assay [2] is 5 µM (active); in assay [7], 24.3 µM (active); in assay [9], 29.5 µM (active); in assay [16], 4.08 µM (active).

Take `CN(C)c1nc(=O)n(C2CCCCC2)c(=O)n1C`: the outcome in assay [1], in assay [2], in [3], in [4], in assay [5] and in assay [6] was inactive. The outcome in [8], in assay [20], in [10], in assay [11], in assay [12] and in assay [13] was inactive. In addition, the result in [14], in assay [15], in assay [16], in assay [17] and in assay [18] was inactive. Besides, the half-maximal activity concentration (AC50) in assay [7] was 50 µM (active).

For the origin of these results see PubChem BioAssay (EPA / NIEHS).
